From PubChem
PGC1a acetyl inh: PGC1a acetylation modulation, inhibitor mode | U2OS PGC1a acetylation, AlphaScreen anti-acetyl-lysine; with virally co-expressed GCN5 acetyltransferase | inhibition, % at 15.6 µM | 350,000 compounds, 0.17% hits;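 active = every replicate shows inhibition of at least 40%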
rRNA inh HTS: inhibitors of bacterial rRNA selective over humanized ribosomes. GFP signal change (wild-type ribosome), % (no concentration beside the values). 350,000 compounds, 1.6% hits. E. coli WT GFP vs humanized-ribosome RFP mutants, fluorescence, 24 h; stronger effect = lower value; DMSO median 0, no signal -100;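 active = significant combined selectivity score with lowered wild-type GFP, culture density cut under 30%, mutant RFP and density less affected; inactive = any of these conditions unmet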
PAX8 inh HTS: lowers PAX8-driven luciferase in RMG-I cells | RMG-I TPO-luciferase reporter, SteadyGlo, 24 h | inhibition, % at 12.6 µM | 360,000 compounds, 1.2% hits | AID 652154;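 active = mean replicate inhibition at least 60% with every replicate also reaching 60%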;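 also: luciferase light reporting Pax8 driven TPO promoter activity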
EWS-Fli inh: blocks EWS/Fli oncoprotein-driven transcription; inhibition, % at 12.6 µM; A673 NR0B1-luciferase reporter, viability-normalised; 350,000 compounds, 0.67% hits;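 active = mean inhibition of at least 50% after viability correction, with every replicate also passing that limit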;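 also: firefly luciferase signal divided by Alamar Blue viability fluorescence both relative to DMSO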
SIRT5 block: inhibitors of human sirtuin-5 desuccinylase. Purified SirT5, succinyl-peptide AMC, trypsin-coupled fluorescence. inhibition, % at 15 µM. 330,000 compounds, 1.1% hits; in the data active = inhibition above about 15%
Target sequence (Q9NXA8 whole entry, looked up): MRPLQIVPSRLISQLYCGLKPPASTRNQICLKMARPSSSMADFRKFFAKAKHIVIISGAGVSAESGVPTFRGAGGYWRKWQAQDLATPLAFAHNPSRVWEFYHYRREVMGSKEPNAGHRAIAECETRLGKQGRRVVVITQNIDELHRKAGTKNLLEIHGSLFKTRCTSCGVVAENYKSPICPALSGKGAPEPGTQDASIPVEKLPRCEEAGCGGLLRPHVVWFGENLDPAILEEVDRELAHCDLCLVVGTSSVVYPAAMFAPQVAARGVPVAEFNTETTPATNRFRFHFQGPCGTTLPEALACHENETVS
LGR2 inh: inhibitors of bursicon-induced Drosophila LGR2 receptor cAMP signaling; HEK293 LGR2, CRE-luciferase, bursicon-stimulated, 4 h; inhibition, % at 9.99 µM; 380,000 compounds, 0.35% hits; AID 720647;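 active = drop in luminescence signal, shown as inhibition above about 50% in the replicate tests, limit read from the data, passing the limit was not always enough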;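 also: agonist challenge used bursicon conditioned medium at about half maximal strength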
Large screens that a line does not name were inactive; ! = not confirmed by another sample. The list is not random: actives were taken first. Their share in the collection is about 3.4%.

CC1CCCN(CCCN2C(=O)C3C(C(=O)Nc4ccc(Cl)cc4)C4C=CC3(O4)C2C(=O)NC2CCCCC2)C1 (stereo not given)	none
O=C(Nc1ccc(F)cc1)N1C[C@@H]2N[C@H](C1)C2c1ccc(/C=C/c2ccccc2)cc1 (stereo not given in full)	PAX8 inh HTS 105.2! (no result: SIRT5 block)
COc1ccc(S(=O)(=O)N(C)C[C@H]2OCCCC[C@H](C)Oc3ccc(NC(=O)Nc4cccc5ccccc45)cc3C(=O)N([C@H](C)CO)C[C@H]2C)cc1	none
COc1ccc(NC(=O)c2nc(C)c(C3(C)CC(c4cccnc4)=NO3)s2)cc1 (stereo not given)	EWS-Fli inh 67.7 (no result: PGC1a acetyl inh, SIRT5 block)
CCC(=O)N1[C@H](CO)[C@@H](c2ccc(C3=CCCCC3)cc2)[C@@H]1CN(C)C(C)=O	none (no result: SIRT5 block)
CC(C)(C)/C(COc1ccccc1[N+](=O)[O-])=N/O	rRNA inh HTS -17 (no result: PGC1a acetyl inh)
CCC(=O)N[C@@H]1CC[C@@H](CC(=O)NCC2CCCCC2)O[C@H]1CO	none
CC(C)(C)OC(=O)NCc1ccc(CNC(=O)c2[nH]cnc2C(=O)NCC(=O)OCc2ccccc2)cc1	LGR2 inh 82
COCC(=O)N(C)C[C@H]1Oc2ncc(-c3ccccc3OC)cc2C(=O)N([C@H](C)CO)C[C@@H]1C	none (no result: PAX8 inh HTS)
COc1ccc(NC(=O)c2cc([N+](=O)[O-])ccc2O)cc1	PAX8 inh HTS 100.2, EWS-Fli inh 72.8, LGR2 inh 96.0
COc1ccc(OC)c(NC(=O)C2(C)CCN2Cc2cccc(OC)c2F)c1 (stereo not given)	none
COC(=O)c1cc(NCc2c(F)cccc2Cl)ccc1N1CCOCC1	none (no result: rRNA inh HTS, PAX8 inh HTS, EWS-Fli inh, SIRT5 block)
C/C=C/c1cnc2c(c1)C(=O)N([C@@H](C)CO)C[C@@H](C)[C@@H](CN(C)C(=O)C1CC1)O2	none (no result: PAX8 inh HTS, SIRT5 block)
C[C@@H]1CN([C@@H](C)CO)S(=O)(=O)c2ccc(-c3ccccc3)cc2O[C@@H]1CN(C)Cc1ccccn1	none (no result: PAX8 inh HTS)
O=C(/C=C/c1ccccc1)Nc1cccnc1Oc1ccccc1F	rRNA inh HTS -16 (no result: LGR2 inh)
CCCN(CCC)C1=CC(=[N+]2CCCC2)CC(C)(C)C1	rRNA inh HTS -47.5 (no result: PGC1a acetyl inh)
C[C@@H]1CN([C@@H](C)CO)C(=O)c2cccc(NC(=O)c3nc4ccccc4s3)c2O[C@@H]1CN(C)Cc1ccc(C(F)(F)F)cc1	SIRT5 block 18 (no result: PAX8 inh HTS)
O=C(CN1c2ccccc2Sc2ccccc21)NNC(=S)Nc1ccc(Cl)cc1	rRNA inh HTS -48
CN1C(=O)c2cc(NC(=O)Nc3ccccc3)ccc2OC[C@@H]2O[C@H](CC(=O)NC3CCC3)CC[C@@H]21	none
O=[N+]([O-])c1c(Nc2ccc(O)cc2)cc(Cl)c2nonc12	PAX8 inh HTS 113, EWS-Fli inh 61, SIRT5 block 17 (no result: PGC1a acetyl inh)
CCOC(=O)C1=C(c2ccccc2)N=c2s/c(=C\c3ccc(O)cc3)c(=O)n2C1c1cccs1 (stereo not given)	none (no result: PAX8 inh HTS)
O=C(NCc1ccc(F)cc1)C1(c2cccs2)CCOCC1	PAX8 inh HTS 123 (no result: PGC1a acetyl inh)
CCOC(=O)C1CCCN(C(=O)C(C)(C)Oc2ccc(Cl)cc2)C1 (stereo not given)	rRNA inh HTS -30.5
N#CC1=C(Nc2ccccc2Cl)SC(c2ccccc2O)NC1=O (stereo not given)	rRNA inh HTS -27 (no result: PGC1a acetyl inh)
CC1(C)CC(=O)C=C(C#CC2(O)CCCCC2)C1	PAX8 inh HTS 109 (no result: SIRT5 block)
CCCC(=O)N1CCC2(CC1)CN(S(C)(=O)=O)[C@H](CO)c1c2c2ccc(OC)cc2n1C	none (no result: PAX8 inh HTS, SIRT5 block)
CC1(c2ccccc2)O[C@@H]2C[C@H]3[C@@H]4CCC5=CC(=O)C=C[C@]5(C)[C@@]4(F)[C@@H](O)C[C@]3(C)[C@]2(C(=O)CO)O1 (stereo not given in full)	rRNA inh HTS -22
CC1CC(C)CN(c2ncnc3c2cnn3-c2ccc(Cl)cc2)C1 (stereo not given)	none
COc1cccc(C(=O)Nc2ccc3c(c2)C(=O)N(C)C[C@@H](OC)[C@H](C)CN(CCc2ccccc2)[C@@H](C)CO3)c1	none
COCC#Cc1cnc2c(c1)C(=O)N([C@H](C)CO)C[C@H](C)[C@@H](CN(C)Cc1ccccc1F)O2	none (no result: PAX8 inh HTS)
Cc1no[n+]([O-])c1COc1cccc(/C=N/Nc2nncn2N)c1	PGC1a acetyl inh 50
COCc1cc(/C=N\NC(=O)COc2ccccc2)ccc1OC	rRNA inh HTS -27.3 (no result: PGC1a acetyl inh)
Cc1ccc(S(=O)(=O)Nc2ccc3c(c2)C(=O)N([C@H](C)CO)C[C@H](C)[C@@H](CN(C)S(=O)(=O)c2cccs2)OCCCC[C@H](C)O3)cc1	PAX8 inh HTS 77
Cc1noc(C)c1COC(=O)[C@@H](NC(=O)c1ccccc1)C(C)C	PAX8 inh HTS 69 (no result: PGC1a acetyl inh)
CC(C)NC(=O)N(C)C[C@@H]1Oc2ccccc2C(=O)N(C)C[C@@H]1C	none (no result: PGC1a acetyl inh, PAX8 inh HTS, EWS-Fli inh, SIRT5 block, LGR2 inh)
COCC#Cc1ccc([C@H]2[C@H](CO)N3C(=O)CN(C(=O)Nc4cc(F)ccc4F)C[C@@H]23)cc1	none (no result: PGC1a acetyl inh, PAX8 inh HTS, EWS-Fli inh, SIRT5 block, LGR2 inh)
O=C(CCN1C(=O)/C(=C/c2ccccc2Cl)SC1=S)Nc1ccccc1C(=O)O	PAX8 inh HTS 100, SIRT5 block 18
C[C@@H]1CCCCO[C@@H](CN(C)S(C)(=O)=O)[C@@H](C)CN([C@H](C)CO)C(=O)c2cc(NC(=O)Nc3ccc(F)cc3)ccc2O1	none (no result: SIRT5 block)
O=C(C[C@@H]1CC[C@H]2[C@@H](COC[C@H](O)CN2C(=O)Nc2ccc(Cl)cc2)O1)NCc1ccncn1	none
C[C@@H]1CN([C@H](C)CO)S(=O)(=O)c2ccc(C3=CCCCC3)cc2O[C@@H]1CN(C)C(=O)Cc1cccnc1	SIRT5 block 15 (no result: PAX8 inh HTS)
COC(=O)c1ccc(CN2CC(=O)N3[C@H](C2)[C@@H](c2ccc(Br)cc2)[C@@H]3CO)cc1	none
COc1ccc(C(=O)N2C[C@@H]3[C@H](c4ccccc42)[C@@H](CO)N3Cc2ccccc2)cc1	none
Cc1ccc(CNC(=O)CN2C(=O)NC(C)(c3ccc(Cl)cc3)C2=O)cc1 (stereo not given)	none
Cn1cnc(CCNC(=O)C[C@H]2CC[C@@H]3[C@H](COC[C@H](O)CN3C(=O)Nc3ccc(Cl)cc3)O2)c1	rRNA inh HTS -21.4
C[C@H](CO)N1C[C@H](C)[C@H](CN(C)C(=O)C2CCCCC2)OCCCC[C@H](C)Oc2ccc(NC(=O)Nc3ccc(F)cc3)cc2C1=O	PAX8 inh HTS 74
COc1ccc(NC(=O)CN(c2cc(C)cc(C)c2)S(=O)(=O)c2c(C)n[nH]c2C)cc1	none (no result: SIRT5 block)
COc1cccc(-c2ccc(SCC(=O)c3ccccc3)nn2)c1	rRNA inh HTS -26.9
C[C@@H](O)C#Cc1ccc([C@@H]2[C@H](CO)N3CCCCN(CC4CC4)C[C@@H]23)cc1	none
COc1ccccc1N(CC(=O)NCCSCc1ccccc1)S(=O)(=O)c1ccccc1	rRNA inh HTS -14.9 (no result: SIRT5 block)
O=C(CSC1CC(=O)N(c2ccc(C(=O)O)cc2)C1=O)Nc1ccc(Cl)cc1 (stereo not given)	SIRT5 block 18 (no result: PGC1a acetyl inh)
C[C@@H](NC(=O)C[C@@H]1CC[C@H]2[C@@H](COC[C@H](O)CN2C(=O)Nc2cc(Cl)cc(Cl)c2)O1)c1ccccc1	none
